Results filed as inconclusive are left out. Active and inactive are the calls of the source. Unless noted, the call rests on the fitted dose curve.
System: not listed separately
Assay: qHTS for Inhibitors of the Functional Ribonucleoprotein Complex (vRNP) of Lymphocytic Choriomeningitis Arenaviruses (LCMV): Viability assay - alamar blue signal for LCMV Primary Screen (AID 1347085; calls by dose curve; tested in HEK293 reporter line; further: nearly all actives have a fitted effect of over 80% in size)
Settings: alamar blue viability counter-screen, LCMV vRNP screen cells; series mostly up to 57.5 µM; activity change, negative = lower viability: at the top concentration
On the % scale 0 is the no-effect control and ±100 the full control effect.

SMILES	activity change, negative = lower viability	Potency
Cc1c(C)c2c(c(C)c1O)CCC(C)(COc1ccc(CC3SC(=O)NC3=O)cc1)O2 (stereo not drawn)	27.5% (inactive)	–
NS(=O)(=O)c1ccc(Cl)c(S(N)(=O)=O)c1	8.43% (inactive)	–
O=C(Oc1ccccc1C(=O)O)c1ccccc1O	-0.119% (inactive)	–
COC(=O)N/N=C/c1c[n+]([O-])c2ccccc2[n+]1[O-]	4.51% (inactive)	–
CCc1cc(S(=O)(=O)O)c2cc(C(C)C)cccc1-2	0.0882% (inactive)	–
Cc1c(Nc2ncccc2C(=O)O)cccc1C(F)(F)F	-25.7% (inactive)	–
Cc1cc(O)cc2c1O[C@](C)(CCC[C@H](C)CCC[C@H](C)CCCC(C)C)CC2	11.7% (inactive)	–
C=CC(N)CCC(=O)O (stereo not drawn)	0.005% (inactive)	–
O=C(O)[C@@H]1[C@H]2C[C@H]3c4[nH]c5ccccc5c4CCN3C[C@@H]2CC[C@@H]1O	6.02% (inactive)	–
C/C(=N\O)c1ccc(OCC(=O)N2CCCCC2)cc1	6.5% (inactive)	–
C[N+](C)(C)CC(O)CC(=O)[O-] (stereo not drawn)	25.2% (inactive)	–
O=C1O[C@H](CO)[C@@H](O)[C@H](O)[C@H]1O	1.7% (inactive)	–
Cc1cccc(C)c1NC(=O)CC12CCCN1CCC2	-5.37% (inactive)	–
Cn1c(=O)c2[nH]cnc2n(C)c1=O	–	inactive
C/C=C/C=N/NC(=O)c1ccncc1	-0.135% (inactive)	–
N#CCC(=O)NN	-3% (inactive)	–
Cn1c(=O)c2[nH]c(Br)nc2n(C)c1=O	-12.1% (inactive)	–
CCOC(=O)/C=C(C)/C=C/C=C(C)/C=C/c1c(C)cc(OC)c(C)c1C	2.21% (inactive)	–
O=C(O)c1cccnc1	–	inactive
Cc1nnc(NS(=O)(=O)c2ccc(N)cc2)s1	–	inactive

SMILES	activity change, negative = lower viability	Potency
Cc1ncc(CO)c(CO)c1O	–	inactive
CSCC[C@H](NC(=O)[C@H](Cc1c[nH]c2ccccc12)NC(=O)CCNC(=O)OC(C)(C)C)C(=O)N[C@@H](CC(=O)O)C(=O)N[C@@H](Cc1ccccc1)C(N)=O	-0.428% (inactive)	–
CN(CC1(C)CCCO1)S(=O)(=O)c1ccc(Cl)c(S(N)(=O)=O)c1 (stereo not drawn)	-0.664% (inactive)	–
CC(=O)OCC(=O)[C@@]1(O)CC[C@H]2[C@@H]3CCC4=CC(=O)C=C[C@]4(C)[C@@]3(F)[C@@H](O)C[C@@]21C	-1.75% (inactive)	–
CC(=O)N[C@@H](CCC(=O)O)C(=O)O	0.663% (inactive)	–
CCCCCCCC/C=C\CCCCCCCC(=O)NCc1ccc(O)c(OC)c1	–	inactive
CCC(=O)c1c(O)cc(O)cc1O	18.4% (inactive)	–
C[C@]12CCC(=O)C=C1CC[C@H]1[C@@H]3CC[C@](O)(C(=O)CO)[C@@]3(C)C[C@H](O)[C@@]12F	13.2% (inactive)	–
CN1[C@@H]2CC(OC(=O)[C@H](CO)c3ccccc3)C[C@H]1[C@@H]1O[C@@H]12 (stereo partly drawn)	1.75% (inactive)	–
FC(F)(F)c1ccccc1-n1ccnc1	–	inactive
CCCCC(CC)COC(=O)c1ccccc1O (stereo not drawn)	-0.74% (inactive)	–
Cc1c(NC(=O)c2cccnc2)c(=O)n(-c2ccccc2)n1C	2.9% (inactive)	–
C=C[C@H]1CN2CC[C@H]1C[C@H]2[C@H](O)c1ccnc2ccc(OC)cc12	3.48% (inactive)	–
CC(=O)OCC(=O)[C@@]1(O)CC[C@H]2[C@@H]3CCC4=CC(=O)CC[C@]4(C)[C@H]3C(=O)C[C@@]21C	–	inactive
C#C[C@]1(O)CC[C@H]2[C@@H]3CCc4cc(OC5CCCC5)ccc4[C@H]3CC[C@@]21C	-19.6% (inactive)	–
NC(=O)N[C@@H](CCC(=O)O)C(=O)O	15.7% (inactive)	–
CN=C(NC#N)NCCSCc1csc(N=C(N)N)n1	-0.56% (inactive)	–
NS(=O)(=O)c1cc(C(=O)NN2C[C@H]3[C@H]4CCC(C4)[C@H]3C2)ccc1Cl	8.89% (inactive)	–
CC(C)OC(=O)OCOP(=O)(CO[C@H](C)Cn1cnc2c(N)ncnc21)OCOC(=O)OC(C)C	–	inactive

Target: Nucleoprotein (Lymphocytic choriomeningitis virus (strain Armstrong)) (UniProt P09992)
Sequence (P09992 whole entry, looked up): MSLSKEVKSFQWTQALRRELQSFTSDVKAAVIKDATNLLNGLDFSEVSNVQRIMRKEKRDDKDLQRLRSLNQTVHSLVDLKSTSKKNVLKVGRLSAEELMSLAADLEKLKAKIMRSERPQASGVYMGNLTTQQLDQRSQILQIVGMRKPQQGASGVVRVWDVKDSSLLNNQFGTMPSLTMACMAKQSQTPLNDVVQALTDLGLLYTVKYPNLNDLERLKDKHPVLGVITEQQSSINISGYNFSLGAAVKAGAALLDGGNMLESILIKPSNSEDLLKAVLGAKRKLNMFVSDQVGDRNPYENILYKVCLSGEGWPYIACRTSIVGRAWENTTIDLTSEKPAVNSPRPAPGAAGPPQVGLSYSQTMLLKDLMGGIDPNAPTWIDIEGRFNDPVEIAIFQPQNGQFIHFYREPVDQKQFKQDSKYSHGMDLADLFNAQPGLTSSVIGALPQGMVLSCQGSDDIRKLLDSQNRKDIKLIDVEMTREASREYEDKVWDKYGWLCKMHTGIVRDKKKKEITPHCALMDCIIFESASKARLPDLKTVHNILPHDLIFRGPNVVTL
Assay: qHTS for Inhibitors of the Functional Ribonucleoprotein Complex (vRNP) of Lymphocytic Choriomeningitis Arenaviruses (LCMV): LCMV Primary Screen - GLuc reporter signal (AID 1347086); further: nearly all actives have a fitted effect of over 70% in size
Settings: LCMV minigenome vRNP cell assay, Gaussia luciferase reporter; series mostly up to 57.5 µM; activity change, negative = inhibition: at the top concentration

SMILES	activity change, negative = inhibition	Potency
Cc1c(C)c2c(c(C)c1O)CCC(C)(COc1ccc(CC3SC(=O)NC3=O)cc1)O2 (stereo not drawn)	13.7% (inactive)	–
NS(=O)(=O)c1ccc(Cl)c(S(N)(=O)=O)c1	-1.74% (inactive)	–
O=C(Oc1ccccc1C(=O)O)c1ccccc1O	14.9% (inactive)	–
COC(=O)N/N=C/c1c[n+]([O-])c2ccccc2[n+]1[O-]	5.72% (inactive)	–
CCc1cc(S(=O)(=O)O)c2cc(C(C)C)cccc1-2	-1.01% (inactive)	–
Cc1c(Nc2ncccc2C(=O)O)cccc1C(F)(F)F	-22% (inactive)	–
Cc1cc(O)cc2c1O[C@](C)(CCC[C@H](C)CCC[C@H](C)CCCC(C)C)CC2	-7.57% (inactive)	–
C=CC(N)CCC(=O)O (stereo not drawn)	0.394% (inactive)	–
O=C(O)[C@@H]1[C@H]2C[C@H]3c4[nH]c5ccccc5c4CCN3C[C@@H]2CC[C@@H]1O	4.46% (inactive)	–
C/C(=N\O)c1ccc(OCC(=O)N2CCCCC2)cc1	1.11% (inactive)	–
C[N+](C)(C)CC(O)CC(=O)[O-] (stereo not drawn)	6.05% (inactive)	–
O=C1O[C@H](CO)[C@@H](O)[C@H](O)[C@H]1O	-8.03% (inactive)	–
Cc1cccc(C)c1NC(=O)CC12CCCN1CCC2	11.9% (inactive)	–
Cn1c(=O)c2[nH]cnc2n(C)c1=O	–	inactive
C/C=C/C=N/NC(=O)c1ccncc1	9.37% (inactive)	–
N#CCC(=O)NN	-5.32% (inactive)	–
Cn1c(=O)c2[nH]c(Br)nc2n(C)c1=O	5.76% (inactive)	–
CCOC(=O)/C=C(C)/C=C/C=C(C)/C=C/c1c(C)cc(OC)c(C)c1C	-10.1% (inactive)	–
O=C(O)c1cccnc1	–	inactive
Cc1nnc(NS(=O)(=O)c2ccc(N)cc2)s1	–	inactive

SMILES	activity change, negative = inhibition	Potency
Cc1ncc(CO)c(CO)c1O	–	inactive
CSCC[C@H](NC(=O)[C@H](Cc1c[nH]c2ccccc12)NC(=O)CCNC(=O)OC(C)(C)C)C(=O)N[C@@H](CC(=O)O)C(=O)N[C@@H](Cc1ccccc1)C(N)=O	-11.5% (inactive)	–
CN(CC1(C)CCCO1)S(=O)(=O)c1ccc(Cl)c(S(N)(=O)=O)c1 (stereo not drawn)	7.65% (inactive)	–
CC(=O)OCC(=O)[C@@]1(O)CC[C@H]2[C@@H]3CCC4=CC(=O)C=C[C@]4(C)[C@@]3(F)[C@@H](O)C[C@@]21C	35.8% (inactive)	–
CC(=O)N[C@@H](CCC(=O)O)C(=O)O	4.8% (inactive)	–
CCCCCCCC/C=C\CCCCCCCC(=O)NCc1ccc(O)c(OC)c1	–	inactive
CCC(=O)c1c(O)cc(O)cc1O	1.12% (inactive)	–
C[C@]12CCC(=O)C=C1CC[C@H]1[C@@H]3CC[C@](O)(C(=O)CO)[C@@]3(C)C[C@H](O)[C@@]12F	19.8% (inactive)	–
CN1[C@@H]2CC(OC(=O)[C@H](CO)c3ccccc3)C[C@H]1[C@@H]1O[C@@H]12 (stereo partly drawn)	4.2% (inactive)	–
FC(F)(F)c1ccccc1-n1ccnc1	–	inactive
CCCCC(CC)COC(=O)c1ccccc1O (stereo not drawn)	2.11% (inactive)	–
Cc1c(NC(=O)c2cccnc2)c(=O)n(-c2ccccc2)n1C	8.78% (inactive)	–
C=C[C@H]1CN2CC[C@H]1C[C@H]2[C@H](O)c1ccnc2ccc(OC)cc12	-7.54% (inactive)	–
CC(=O)OCC(=O)[C@@]1(O)CC[C@H]2[C@@H]3CCC4=CC(=O)CC[C@]4(C)[C@H]3C(=O)C[C@@]21C	–	inactive
C#C[C@]1(O)CC[C@H]2[C@@H]3CCc4cc(OC5CCCC5)ccc4[C@H]3CC[C@@]21C	-6.9% (inactive)	–
NC(=O)N[C@@H](CCC(=O)O)C(=O)O	8.2% (inactive)	–
CN=C(NC#N)NCCSCc1csc(N=C(N)N)n1	3.23% (inactive)	–
NS(=O)(=O)c1cc(C(=O)NN2C[C@H]3[C@H]4CCC(C4)[C@H]3C2)ccc1Cl	-2.14% (inactive)	–
CC(C)OC(=O)OCOP(=O)(CO[C@H](C)Cn1cnc2c(N)ncnc21)OCOC(=O)OC(C)C	–	inactive

Source: PubChem BioAssay (NCATS)
